Screens (PubChem BioAssay)
Sampled rows, rich in hits. Any-hit rate of the full collection: about 7.3%.
Luc counter = Counterscreen for Luciferase (Kinase-Glo TM) Inhibition | Luciferin 4-monooxygenase (Photuris pensylvanica), Q27757 | Kinase-Glo luciferase, ATP luminescence, 8 min | Potency, µM (doses to about 38.3 µM), for inactives: at the highest dose activity change, negative = inhibition, hits mostly inhibitors | 200,000 compounds, 0.28% hits; note: % is set by controls: 0 for no effect and ±100 for the full control effect; nearly all actives have a fitted effect of over 60% in size
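Substrate mix (final 50 mM imidazole pH 7.2, 50 mM KCl, 7 mM MgCl2, 10 uM ATP, 0.01% Tween 20, 0.05% BSA) plus pin-tool compound, then Kinase-Glo detection mix; 8 min ambient, luminescence read.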
SMN2 splice up = qHTS Assay for Enhancers of SMN2 Splice Variant Expression. 210,000 compounds, 2.8% hits. Potency, µM (titrated, usually from 46.1 µM), for inactives: at the top dose activity change, positive = activation, actives largely listed as activators. HEK293 SMN2-luciferase splicing reporter, luminescence, 30-36 h; note: % of control where 0% means no effect; nearly all actives have a fitted effect of over 55% in size
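HEK293 cells carry an SMN2 minigene-luciferase reporter in which exon 7 inclusion puts luciferase in frame. Cells were seeded at 2000 cells/well, attached for 10-12 hours, then exposed to compounds for 30-36 hours at 37C before ONE-Glo luminescence.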
FLuc modulator = qHTS profiling assay for firefly luciferase inhibitor/activator using purifed enzyme and Km concentrations of substrates (counterscreen for miR-21 project); purified FLuc, Km substrates, luminescence inhibition; Potency, µM (highest dose often 57.5 µM), inactives show at the top dose activity change, negative = inhibition, most hits filed as inhibitors; 360,000 compounds, 6.9% hits; AID 588342, 2011;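 note: plate controls were vehicle for no effect and reference inhibitor for full effect; nearly all actives have a fitted effect of over 55% in size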
Target sequence (P08659 whole entry, looked up): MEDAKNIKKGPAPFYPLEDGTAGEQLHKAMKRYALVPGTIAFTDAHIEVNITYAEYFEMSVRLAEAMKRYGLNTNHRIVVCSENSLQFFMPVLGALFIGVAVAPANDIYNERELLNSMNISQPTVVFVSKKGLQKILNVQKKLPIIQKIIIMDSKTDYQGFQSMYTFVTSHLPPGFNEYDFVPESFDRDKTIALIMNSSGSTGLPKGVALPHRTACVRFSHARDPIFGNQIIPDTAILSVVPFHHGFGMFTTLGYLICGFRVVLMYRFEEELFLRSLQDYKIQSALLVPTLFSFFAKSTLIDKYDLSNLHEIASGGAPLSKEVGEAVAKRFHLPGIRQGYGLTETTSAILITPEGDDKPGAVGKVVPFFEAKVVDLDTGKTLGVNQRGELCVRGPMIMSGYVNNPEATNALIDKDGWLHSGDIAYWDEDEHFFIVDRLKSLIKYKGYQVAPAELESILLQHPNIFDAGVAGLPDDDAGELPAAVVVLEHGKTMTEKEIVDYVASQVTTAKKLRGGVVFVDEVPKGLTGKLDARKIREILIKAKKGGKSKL
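Purified P. pyralis luciferase, 10 nM final, with Km-level 10 uM D-luciferin and 10 uM ATP in 50 mM Tris acetate pH 7.5, 10 mM Mg acetate, 0.01% Tween-20, 0.05% BSA; 6-point qHTS titration about 60 µM downward; luminescence read.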
Rab9 promoter act = qHTS Assay for Rab9 Promoter Activators; Huh7 Rab9 promoter-luciferase reporter, luminescence, 24 h; Potency, µM (doses to about 9.22 µM), without a hit: top-dose activation, negative = inhibition, usual class: activators; 320,000 compounds, 2.8% hits; AID 485297, 2010; note: % of control where 0% means no effect; nearly all actives have a fitted effect of over 60% in size
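Huh7 cells stably carrying Rab9 promoter–luciferase reporter, plated 1500 cells/well, compound added after 2 h and incubated 24 h at 37 °C; luciferase luminescence then read after 10 min with detection reagent.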
NPC1 promoter act = qHTS Assay for NPC1 Promoter Activators. Huh7 NPC1 promoter luciferase reporter, 24 h. Potency, µM (top dose mostly 9.22 µM), for the others: at the highest dose activation, hits mostly activators. 320,000 compounds, 2.4% hits. AID 485313, 2010; note: % of control where 0% means no effect; nearly all actives have a fitted effect of over 60% in size
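Quantitative HTS used a cell-based reporter: Huh7 cells stably bearing the NPC1 promoter upstream of luciferase were treated with compounds for 24 h, and promoter activation was read as luminescence.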
Numbers without * were called inactive; ? = inconclusive; . = no result shown; [ ] = dose if it differs, or a comment. Calls come from the whole dose curve; as a rule, active = well fitted curve in the direction sought with a large enough effect; inconclusive = small, poorly fitted or top-dose-only effect, or another doubt; inactive = no such curve, though single readings can be large; an effect the other way counts as inactive or inconclusive. Potency is the fitted concentration of half-maximal effect.

SMILES	Luc counter	SMN2 splice up	FLuc modulator	Rab9 promoter act	NPC1 promoter act
CCCN1C(=O)C(Cc2nc3ccccc3c(=O)n2-c2cccc(C)c2)c2ccccc21 (centres undefined)	.	6.1%	-1.2%	.	.
COCC1CCN(C(=O)c2cc(COc3cncc(Cl)c3)on2)C1 (centres undefined)	.	.	0.0%	2.6%	-1.7%
COc1ccc(S(=O)(=O)N2CCCC(C(=O)Nc3ccc(OC)c(OC)c3)C2)cc1 (centres undefined)	-0.8%	-20.9%	-0.4%	0.2%	-5.2%
CCOC(=O)c1cnc2ccccc2c1Nc1ccc(C(=O)O)cc1	2.0%	10.9%	?	1.5%	-1.2%
CCOc1ccccc1C(=O)Nc1cc(-c2ccc(C)cc2)no1	.	-6.5%	?	.	.
Cc1ccccc1N=Nc1c(C)[nH]n(-c2ccccc2)c1=O	3.7%	.	?	0.3%	2.1%
O=S(=O)(Nc1ccc(N2CCOCC2)cc1)c1ccc(F)cc1F	0.0%	0.3%	-0.7%	2.2%	-4.4%
COc1ccc2c(c1)C(=O)[C@H](OC(=O)Nc1cc(OC)c(OC)c(OC)c1)[C@@H](c1ccc(OC)c(Br)c1)O2	0.7%	0.1%	.	.	.
O=C(NC1CCCCC1)c1ccc2c(c1)OCCO2	.	.	13.5µM*	3.16µM*	1.41µM*
COc1ccc(Cl)cc1-c1nc(-c2ccc(Br)o2)no1	-2.3%	?	2.5%	?	?
O=C(Nc1ccc2c(c1)OCO2)c1noc2c1CCCCC2	-13.7%	5.62µM*	2.13µM*	0.447µM*	0.562µM*
NC(=O)Nc1ccc(Cl)cc1	.	.	2.5%	11.2%	-37.0%
CCN1CCN(c2nnc(-c3ccccc3)c3ccccc23)CC1	.	.	-4.6%	-0.3%	1.9%
CC(=O)Nc1cccc(C(=O)N/N=C/c2cccnc2)c1	-5.0%	4.3%	?	10.6%	2.4%
O=C(N/N=C/c1ccc(F)cc1)c1cc(-c2ccccn2)nc2ccccc12	.	.	-18.6%	-2.8%	-8.5%
Cc1nc2ccccc2nc(=O)c1NNc1ccccc1	-1.1%	11.2µM*	?	?	?
O=C1CC(c2cc(-c3ccccc3)no2)C1	.	.	?	2.82µM*	?
Cc1onc(-c2ccccc2)c1C(=O)Nc1sc2c(c1C#N)CCC(C)C2 (centres undefined)	2.1%	-14.0%	?	-3.3%	-0.1%
Cc1ccc(C(=O)O)cc1Nc1nc2ccccc2n2nnnc12	.	?	16.9µM*	.	.
CCCC[C@@H](NC(=O)[C@@H](Cc1cn(C(=O)OC)c2ccccc12)NC(=O)[C@H](CC(C)(C)C)NC(=O)N1[C@H](C)CCC[C@@H]1C)C(=O)O	-0.4%[39.9 µM]	.	.	.	.
CCCN(CCC)C(=O)Cn1c(=O)n(-c2ccc(C)cc2)c(=O)c2ccc(C(=O)NCc3ccccc3Cl)cc21	.	5.0%	-0.3%	.	.
O=C(c1ccc2c(c1)N(Cc1cccc(Cl)c1)C(=O)c1ccccc1S2(=O)=O)N1CCCCCC1	.	.	4.1%	.	.
Cc1cc(C)n(-c2nc(-c3cccc(Cl)c3)cs2)n1	-4.3%	17.6%	10.7µM*	?	?
COc1ccccc1NC(CC(=O)c1ccccc1)C(=O)OCC(=O)c1ccc(C)cc1 (centres undefined)	-2.4%	8.91µM*	3.38µM*	25.6%	9.7%
O=C(NCC1CCCO1)c1cccc(Oc2ccccc2)c1 (centres undefined)	.	.	16.9µM*	?	21.3%
SMILES	Luc counter	SMN2 splice up	FLuc modulator	Rab9 promoter act	NPC1 promoter act
O=C(COc1ccccc1O)Nc1ccccc1Cl	-2.0%	3.2%	21.3µM*	?	3.98µM*
CCCc1cc(C(=O)Nc2cccc(C(C)=O)c2)no1	-4.7%	14.8%	?	?	3.16µM*
CCCOc1cccc(C2c3c(oc4ccccc4c3=O)C(=O)N2c2nncs2)c1 (centres undefined)	.	0.1%	4.2%	.	.
N#CC(=C1N=c2ccccc2=N1)c1c(O)[nH]c2ccccc12	-7.5%	20.7%	?	15.6%	11.7%
CC(C)=CCl	.	24.6%	.	.	.
CCn1ccc2cc(S(=O)(=O)N3CCC(C(=O)NCCc4ccc(SC)cc4)CC3)ccc21	.	.	-7.9%	.	.
O=C(c1ccc(CSc2ccc(Cl)cc2)cc1)N1CCCC1	-0.4%	7.5%	19µM*	?	24.2%
O=C1c2ccccc2CN1CCSC(=S)N1CCSCC1	-5.8%	15.4%	23.9µM*	3.16µM*	?
Cc1cc(C(=O)N/N=C/c2ccccc2Br)no1	-2.7%	1.7%	21.3µM*	25.7%	20.5%
CCOC(=O)N1CCN(C(=O)C2CCCN(c3nc4ccc(OCC)cc4s3)C2)CC1 (centres undefined)	1.1%	21.4%	12µM*	4.9%	10.8%
O=C(/C=C/C=C/c1ccc2c(c1)OCO2)N1CCCCC1	-0.5%	14.1µM*	8.49µM*	2.51µM*	2.51µM*
COc1ccc2nc(SCCN(C)C)[nH]c2c1	-1.2%	-2.9%	-1.1%	2.3%	-1.6%
COC(=O)c1nnn(-c2cccc(C)c2)c1N	.	10.4%	1.1%	.	.
Cc1ccc(C2NC(=O)NC3=C2CCc2ccccc23)cc1 (centres undefined)	2.8%	-23.4%	3.01µM*	17.7%	?
COc1ccc(NC(=O)c2ccc3c(c2)OCO3)cc1	.	.	3.38µM*	0.631µM*	1.12µM*
COc1ccc(/C=C/c2nc3ccccc3c(=O)n2-c2cccc(C(F)(F)F)c2)cc1	.	.	-2.3%	.	.
Cc1ccc(C2CC(=O)Nc3c2c(C)nn3-c2nc(C)cc(C)n2)c(C)c1 (centres undefined)	.	.	-1.6%	.	.
O=C(NNC(=S)NC1CCCCC1)c1ccc2c(c1)OCO2	4.0%	5.62µM*	?	1µM*	?
CC(=O)c1ccc(NC(=O)CCn2cccn2)cc1	.	.	2.0%	.	.
CSc1nsc(N/N=C/c2ccc3c(c2)OCO3)c1C#N	-5.5%	5.62µM*	1.69µM*	0.794µM*	2.51µM*
Cc1ccc(NC(=O)c2sc3nc(C)cc(C)c3c2N)cc1	.	.	1.2µM*	0.562µM*	0.562µM*
COc1ccc(/C=C2\C(=O)OCc3cc(OC)c(OC)cc32)cc1OC	3.4%	11.8%	13.5µM*	-11.6%	2.5%
NC(=O)CSc1nc(N)c2c3c(sc2n1)CCCCC3	-1.1%	5.0%	8.49µM*	19.5%	19.5%
CCn1c(/N=C/c2c[nH]c3ccccc23)nc2ccccc21	.	.	0.536µM*	-3.3%	0.0%
COc1cc(/C=N/NC(=O)Nc2ccccc2)ccc1OC(C)=O	-5.5%	?	10.7µM*	?	27.9%
CCOC(=O)C1CCN(C(=O)Cn2c(-c3cccs3)cc3cc(Cl)ccc32)CC1	.	.	0.9%	.	.
CC(=O)c1cccc(NC(=O)c2cc(-c3ccc(C)cc3)on2)c1	0.2%	?	?	?	?
